# Assay results: the supplement of paper PMC10849652
# About 7,900 targets were measured; listed, in parts, are those with a hit and a random draw of the rest. About 0.6% of all pairs of compound and target were hits. A number with no mark means an inactive call.
# What was measured:
# Assay in all cases: log2 fold change, soluble protein after heating vs DMSO (PISA); higher = thermal stabilisation; K562 cells, 10 uM, 30 min; active = over 0.2 and 3.5 SD of the protein, either way, in both replicates (recomputed)
# saracatinib = compound: CN1CCN(CCOc2cc(OC3CCOCC3)c3c(Nc4c(Cl)ccc5c4OCO5)ncnc3c2)CC1 [saracatinib]
# In short: (§1)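 K562 cells at 2×10^6 cells/mL were exposed to 10 μM compound for 30 min, then aliquots were heated for 3 min across 48°C-58°C, pooled, and extracted in PBS containing 0.5% NP-40 at 4°C. The supernatant after 21,000xg for 90 min was taken as soluble protein and measured by TMTpro 16plex LC-MS/MS with channel sums equalised. Thermal stability is reported relative to control samples, with values from duplicates. Fold changes are given on a log2 scale.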
# sotrastaurin = compound: CN1CCN(c2nc(C3=C(c4c[nH]c5ccccc45)C(=O)NC3=O)c3ccccc3n2)CC1 [sotrastaurin]
# In short: as §1
# alvocidib = compound: CN1CC[C@H](c2c(O)cc(O)c3c(=O)cc(-c4ccccc4Cl)oc23)[C@H](O)C1 [alvocidib]
# In short: as §1
# Tubastatin A = compound: CN1CCc2c(c3ccccc3n2Cc2ccc(C(=O)NO)cc2)C1 [Tubastatin A]
# In short: as §1
# [1] = compound: CNC(=O)C1=CC=CC=C1NC2=NC(=NC=C2Cl)NC3=C(C=C(C=C3)N4CCOCC4)OC
# In short: as §1
# defactinib = compound: CNC(=O)c1ccc(Nc2ncc(C(F)(F)F)c(NCc3nccnc3N(C)S(C)(=O)=O)n2)cc1 [defactinib]
# In short: as §1
# rucaparib = compound: CNCc1ccc(-c2[nH]c3cc(F)cc4c3c2CCNC4=O)cc1 [rucaparib]
# In short: as §1
# [2] = compound: CNc1nc(-c2ccc3c(N)n[nH]c3c2)cc(N2C[C@@H](C(=O)NC3CCCCC3)CC[C@H]2C)n1
# In short: as §1
# encorafenib = compound: COC(=O)N[C@@H](C)CNc1nccc(-c2cn(C(C)C)nc2-c2cc(Cl)cc(NS(C)(=O)=O)c2F)n1 [encorafenib]
# In short: as §1
# [3] = compound: COC(=O)[C@H](CCSC)NC(=O)C1=C(C=C(C=C1)NC[C@H](CS)N)C2=CC=CC=C2
# In short: as §1
# Sequence of UniProt Q9C035 (Q9C035 whole entry, looked up): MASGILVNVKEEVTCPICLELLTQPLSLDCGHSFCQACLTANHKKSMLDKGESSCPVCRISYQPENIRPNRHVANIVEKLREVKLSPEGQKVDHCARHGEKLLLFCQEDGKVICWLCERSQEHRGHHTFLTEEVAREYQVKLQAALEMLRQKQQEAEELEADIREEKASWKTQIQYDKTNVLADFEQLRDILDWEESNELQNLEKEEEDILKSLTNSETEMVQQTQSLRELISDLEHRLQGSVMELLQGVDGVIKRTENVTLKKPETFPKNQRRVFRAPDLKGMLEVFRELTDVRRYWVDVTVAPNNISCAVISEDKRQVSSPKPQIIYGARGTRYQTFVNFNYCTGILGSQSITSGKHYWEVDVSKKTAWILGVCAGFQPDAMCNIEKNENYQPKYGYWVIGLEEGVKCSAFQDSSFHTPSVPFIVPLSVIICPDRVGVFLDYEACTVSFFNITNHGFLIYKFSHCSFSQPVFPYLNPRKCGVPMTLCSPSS
# Sequence of UniProt Q9H6R7 (Q9H6R7 whole entry, looked up): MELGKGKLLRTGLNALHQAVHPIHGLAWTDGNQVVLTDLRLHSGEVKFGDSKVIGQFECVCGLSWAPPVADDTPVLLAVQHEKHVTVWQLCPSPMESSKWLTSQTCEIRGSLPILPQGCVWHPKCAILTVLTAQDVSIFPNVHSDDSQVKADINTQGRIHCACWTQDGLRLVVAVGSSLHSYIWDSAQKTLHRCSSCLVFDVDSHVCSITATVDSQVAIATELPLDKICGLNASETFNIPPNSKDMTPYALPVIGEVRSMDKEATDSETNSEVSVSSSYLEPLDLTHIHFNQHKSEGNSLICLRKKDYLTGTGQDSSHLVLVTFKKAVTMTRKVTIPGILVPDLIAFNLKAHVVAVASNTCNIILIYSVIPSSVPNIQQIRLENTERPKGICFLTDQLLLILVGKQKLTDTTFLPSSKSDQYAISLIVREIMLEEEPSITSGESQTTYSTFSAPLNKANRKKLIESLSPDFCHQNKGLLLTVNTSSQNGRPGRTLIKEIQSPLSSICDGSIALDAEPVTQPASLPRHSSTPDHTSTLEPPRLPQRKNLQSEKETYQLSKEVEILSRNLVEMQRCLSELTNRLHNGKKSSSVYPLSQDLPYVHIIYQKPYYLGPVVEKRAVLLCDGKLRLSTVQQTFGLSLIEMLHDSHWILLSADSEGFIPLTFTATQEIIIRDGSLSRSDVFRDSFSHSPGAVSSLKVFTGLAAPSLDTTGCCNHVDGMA
# Sequence of UniProt Q86XT9 (Q86XT9 whole entry, looked up): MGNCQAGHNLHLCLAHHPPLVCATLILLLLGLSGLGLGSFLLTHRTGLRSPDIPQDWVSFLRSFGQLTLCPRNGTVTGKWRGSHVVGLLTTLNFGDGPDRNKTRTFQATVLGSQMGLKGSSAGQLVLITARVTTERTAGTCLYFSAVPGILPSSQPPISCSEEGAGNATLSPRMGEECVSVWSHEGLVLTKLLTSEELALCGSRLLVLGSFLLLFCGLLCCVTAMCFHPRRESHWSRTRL
# Sequence of UniProt O95155 (O95155 whole entry, looked up): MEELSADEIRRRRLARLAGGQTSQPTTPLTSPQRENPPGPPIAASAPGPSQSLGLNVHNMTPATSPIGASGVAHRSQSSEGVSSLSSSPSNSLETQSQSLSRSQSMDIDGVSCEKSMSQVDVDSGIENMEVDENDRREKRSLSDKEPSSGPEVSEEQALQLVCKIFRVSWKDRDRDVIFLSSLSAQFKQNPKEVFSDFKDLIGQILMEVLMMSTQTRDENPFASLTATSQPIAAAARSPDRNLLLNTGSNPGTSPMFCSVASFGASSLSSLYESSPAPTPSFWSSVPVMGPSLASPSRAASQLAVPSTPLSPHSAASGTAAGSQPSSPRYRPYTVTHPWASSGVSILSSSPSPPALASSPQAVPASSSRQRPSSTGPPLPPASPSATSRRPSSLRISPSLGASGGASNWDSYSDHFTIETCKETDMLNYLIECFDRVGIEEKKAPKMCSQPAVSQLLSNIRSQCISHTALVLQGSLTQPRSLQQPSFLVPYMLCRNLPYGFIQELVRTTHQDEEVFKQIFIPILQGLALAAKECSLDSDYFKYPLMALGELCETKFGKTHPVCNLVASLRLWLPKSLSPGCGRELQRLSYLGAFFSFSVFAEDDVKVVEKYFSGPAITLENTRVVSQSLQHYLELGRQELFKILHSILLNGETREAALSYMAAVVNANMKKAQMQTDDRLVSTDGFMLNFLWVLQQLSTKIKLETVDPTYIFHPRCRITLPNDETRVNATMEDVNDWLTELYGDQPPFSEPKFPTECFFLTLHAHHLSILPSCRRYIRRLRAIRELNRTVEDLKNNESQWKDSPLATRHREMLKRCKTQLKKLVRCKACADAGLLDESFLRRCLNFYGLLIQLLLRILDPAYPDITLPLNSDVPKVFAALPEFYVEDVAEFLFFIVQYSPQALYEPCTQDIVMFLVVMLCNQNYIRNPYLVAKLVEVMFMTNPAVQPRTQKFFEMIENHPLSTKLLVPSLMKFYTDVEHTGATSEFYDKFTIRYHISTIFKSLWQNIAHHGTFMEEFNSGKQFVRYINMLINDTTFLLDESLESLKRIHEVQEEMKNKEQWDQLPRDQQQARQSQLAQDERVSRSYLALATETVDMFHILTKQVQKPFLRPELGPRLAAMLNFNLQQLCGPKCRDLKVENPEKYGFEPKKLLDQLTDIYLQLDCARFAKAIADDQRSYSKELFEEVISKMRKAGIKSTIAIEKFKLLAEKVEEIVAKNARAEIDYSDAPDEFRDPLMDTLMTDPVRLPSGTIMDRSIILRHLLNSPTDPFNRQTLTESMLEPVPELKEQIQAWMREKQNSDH
# Sequence of UniProt O43396 (O43396 whole entry, looked up): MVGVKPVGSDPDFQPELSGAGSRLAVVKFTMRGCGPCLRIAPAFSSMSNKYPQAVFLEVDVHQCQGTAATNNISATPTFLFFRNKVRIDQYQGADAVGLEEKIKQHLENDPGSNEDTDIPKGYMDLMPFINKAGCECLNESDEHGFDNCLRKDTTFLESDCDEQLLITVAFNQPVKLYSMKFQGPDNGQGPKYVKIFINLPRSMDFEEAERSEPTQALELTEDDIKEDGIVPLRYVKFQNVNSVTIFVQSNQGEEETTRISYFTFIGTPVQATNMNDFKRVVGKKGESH
# Sequence of UniProt P30291 (P30291 whole entry, looked up): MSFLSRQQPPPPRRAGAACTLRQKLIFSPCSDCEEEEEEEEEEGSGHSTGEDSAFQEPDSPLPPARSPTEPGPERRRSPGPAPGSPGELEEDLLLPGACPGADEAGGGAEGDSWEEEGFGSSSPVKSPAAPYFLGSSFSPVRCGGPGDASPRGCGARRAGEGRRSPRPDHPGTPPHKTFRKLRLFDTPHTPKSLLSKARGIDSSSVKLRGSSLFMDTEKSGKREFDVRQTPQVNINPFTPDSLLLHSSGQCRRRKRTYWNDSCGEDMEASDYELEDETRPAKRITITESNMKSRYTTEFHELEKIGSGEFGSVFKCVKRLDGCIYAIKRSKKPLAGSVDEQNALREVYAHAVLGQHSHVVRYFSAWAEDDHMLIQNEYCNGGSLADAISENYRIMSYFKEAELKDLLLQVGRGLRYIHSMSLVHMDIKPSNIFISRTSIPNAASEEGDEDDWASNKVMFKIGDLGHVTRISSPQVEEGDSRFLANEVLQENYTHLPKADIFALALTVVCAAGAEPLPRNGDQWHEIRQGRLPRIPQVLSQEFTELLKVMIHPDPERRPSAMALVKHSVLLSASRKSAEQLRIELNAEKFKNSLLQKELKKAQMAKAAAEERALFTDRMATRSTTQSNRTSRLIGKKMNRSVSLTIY
# Sequence of UniProt Q9Y385 (Q9Y385 whole entry, looked up): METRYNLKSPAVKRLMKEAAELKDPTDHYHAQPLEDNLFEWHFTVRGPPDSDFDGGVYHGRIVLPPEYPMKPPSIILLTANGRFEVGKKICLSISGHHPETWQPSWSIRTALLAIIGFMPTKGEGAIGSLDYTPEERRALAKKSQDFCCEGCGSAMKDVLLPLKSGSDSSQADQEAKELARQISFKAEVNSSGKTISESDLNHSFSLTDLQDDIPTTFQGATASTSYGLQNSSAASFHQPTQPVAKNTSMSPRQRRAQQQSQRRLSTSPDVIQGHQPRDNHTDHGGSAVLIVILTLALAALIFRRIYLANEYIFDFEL
# Sequence of UniProt Q5R3I4 (Q5R3I4 whole entry, looked up): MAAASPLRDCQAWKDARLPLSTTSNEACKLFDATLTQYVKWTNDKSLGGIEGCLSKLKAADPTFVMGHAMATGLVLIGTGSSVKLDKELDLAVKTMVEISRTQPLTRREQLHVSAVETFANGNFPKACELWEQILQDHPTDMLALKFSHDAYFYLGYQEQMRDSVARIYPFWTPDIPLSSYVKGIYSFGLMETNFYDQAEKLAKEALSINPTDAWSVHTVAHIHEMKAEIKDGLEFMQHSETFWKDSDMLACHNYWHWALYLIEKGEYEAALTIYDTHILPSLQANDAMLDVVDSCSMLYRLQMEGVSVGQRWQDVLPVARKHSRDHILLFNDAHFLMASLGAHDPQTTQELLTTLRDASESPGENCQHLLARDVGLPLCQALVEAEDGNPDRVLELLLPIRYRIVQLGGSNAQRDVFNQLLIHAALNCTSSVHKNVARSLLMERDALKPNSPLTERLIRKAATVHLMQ
# Sequence of UniProt Q9H3M7 (Q9H3M7 whole entry, looked up): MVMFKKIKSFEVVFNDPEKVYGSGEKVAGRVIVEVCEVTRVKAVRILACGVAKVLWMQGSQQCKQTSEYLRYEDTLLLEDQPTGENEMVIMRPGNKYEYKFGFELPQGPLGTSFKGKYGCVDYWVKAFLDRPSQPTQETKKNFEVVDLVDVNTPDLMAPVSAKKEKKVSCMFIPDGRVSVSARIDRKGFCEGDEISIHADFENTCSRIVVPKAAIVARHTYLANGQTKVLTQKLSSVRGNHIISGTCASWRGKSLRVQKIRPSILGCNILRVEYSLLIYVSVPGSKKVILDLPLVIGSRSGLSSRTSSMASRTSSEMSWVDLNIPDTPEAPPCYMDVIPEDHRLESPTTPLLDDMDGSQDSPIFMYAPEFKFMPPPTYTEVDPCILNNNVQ
Target,log2 fold change (saracatinib),log2 fold change (sotrastaurin),log2 fold change (alvocidib),log2 fold change (Tubastatin A),log2 fold change [1],log2 fold change (defactinib),log2 fold change (rucaparib),log2 fold change [2],log2 fold change (encorafenib),log2 fold change [3]
TTC38 (UniProt Q5R3I4),-0.045,0.086,-0.132,0.578 (active),-0.062,-0.262,0.435,0.293,-0.02,-0.011
USP34 (UniProt Q70CQ2),0.006,-0.102,-0.274,0.069,-0.049,-0.164,-0.055,-0.015,0.08,0.002
TUBAL3 (UniProt A6NHL2),-0.074,-0.054,0.058,-0.003,-0.125,-0.069,-0.51 (active),0.067,0.187,-0.057
UBIAD1 (UniProt Q9Y5Z9),0.003,0.208,0.021,-0.078,0.054,0.002,0.473 (active),-0.053,-0.035,-0.039
WDCP (UniProt Q9H6R7),-0.039,-0.034,0.054,-0.032,0,-0.016,0.14,-0.02,0.043,-0.006
WDR37 isoform 2 (UniProt Q9Y2I8),-0.094,-0.01,0.207,-0.019,-0.077,0,0.064,-0.108,0.084,-0.007
TTI1 (UniProt O43156),-0.065,-0.128,0.017,-0.007,-0.058,-0.046,0.237,0.053,0.068,0.004
UBE2J1 (UniProt Q9Y385),0.019,-0.016,-0.073,0.26,-0.046,-0.133,0.048,0.204,0.001,0.035
UHRF1BP1L (UniProt A0JNW5),-0.01,0,-0.037,0.031,-0.051,-0.024,-0.052,0.05,-0.02,-0.029
WASH2P (UniProt Q6VEQ5),0.009,-0.08,-0.018,-0.059,0.02,-0.004,-0.011,-0.037,0.004,0.007
UBE4B isoform 4 (UniProt O95155),0.018,-0.038,-0.104,0.016,0.02,-0.071,-0.077,-0.058,0.01,-0.001
VKORC1 (UniProt Q9BQB6),0.002,-0.086,0.073,-0.052,0.105,-0.038,-0.059,0.026,0.057,-0.023
WEE1 (UniProt P30291),0.068,0.007,0.084,0.117,0.075,-0.029,–,-0.052,–,0.082
VPS16 (UniProt Q9H269),0.026,-0.171,-0.028,-0.001,-0.071,-0.042,-0.049,-0.054,0.196,-0.022
TPR (UniProt P12270),0.152,-0.147,-0.012,-0.035,0.239,0.005,-0.043,-0.112,-0.047,0.023
VPS37A (UniProt Q8NEZ2),-0.043,-0.087,0.015,0.002,0.07,-0.164,–,0.065,–,0.138
TMEM8A (UniProt Q9HCN3),0.059,-0.099,-0.009,0.108,-0.042,-0.039,0.004,0.02,0.037,-0.191
WDR4 (UniProt P57081),0.008,0.071,-0.068,0.018,-0.022,-0.027,-0.079,0.024,0.041,-0.033
VPS35L (UniProt Q7Z3J2),0.013,-0.141,0.17,-0.015,-0.016,-0.081,0.018,0.045,-0.001,-0.037
TRIM5 (UniProt Q9C035),-0.429,0.103,-0.048,-0.102,-0.093,-0.108,–,-0.017,–,0.019
TRIM23 (UniProt P36406),0.033,0.075,-0.034,0.032,-0.049,-0.004,0.057,0.035,0.012,-0.039
TXNIP (UniProt Q9H3M7),-0.074,0,-0.307,0.06,0.179,-0.085,-0.026,0.243,0.01,0.07
TSEN2 (UniProt Q8NCE0),-0.014,-0.186,-0.044,-0.024,-0.042,-0.009,0.007,-0.005,-0.068,-0.049
TMEM219 (UniProt Q86XT9),0.261,0.03,-0.12,-0.059,-0.016,-0.185,–,0.176,–,-0.093
TXNL1 (UniProt O43396),-0.008,-0.068,-0.1,0.215,0.034,-0.085,0.019,0.024,0.062,-0.045
TSPAN13 (UniProt O95857),-0.055,0.044,-0.305,-0.11,0.054,-0.104,–,-0.029,–,-0.291
TUBA4A (UniProt P68366),0.045,-0.012,-0.048,-0.051,-0.039,-0.024,-0.046,0.038,-0.012,0.013
XRCC6 (UniProt P12956),-0.013,-0.114,-0.187,0.099,-0.047,-0.264 (active),-0.007,-0.015,0.048,-0.041
USP15 (UniProt Q9Y4E8),-0.013,-0.093,-0.069,0.014,0.049,-0.093,0.032,0.019,0.061,-0.031
VPS52 (UniProt Q8N1B4),-0.012,-0.107,-0.061,0.074,-0.047,-0.031,0.121,-0.01,0.02,-0.072
